# From PubChem BioAssay AID493131 (Broad Institute, 2011)
# The whole screen tested about 340,000 compounds, of which about 3,300 (0.97%) were called active. This is one part of a sample in which actives are shown more often than they occur.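 Rule for the calls: active = mean activation above about 17%, with every replicate also reaching it (limit read from the data, passing the limit was not always enough); inconclusive = only one of the two conditions met; inactive = the rest.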
# Target: Protein FosB (Mus musculus) (UniProt P13346)
# Test: enhancers of mouse delta FosB DNA binding – biochemical, fluorescence polarization, TAMRA-CDK5 oligo, single point, primary screen (AID 493131);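 note: fluorescence polarization rise as delta FosB binds a TAMRA Cdk5 AP-1 oligo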
# Settings: purified delta FosB, at 25 µM, active compounds read high, percent of positive-control signal above neutral wells
# Sequence of Protein FosB (Mus musculus) (P13346 whole entry, looked up): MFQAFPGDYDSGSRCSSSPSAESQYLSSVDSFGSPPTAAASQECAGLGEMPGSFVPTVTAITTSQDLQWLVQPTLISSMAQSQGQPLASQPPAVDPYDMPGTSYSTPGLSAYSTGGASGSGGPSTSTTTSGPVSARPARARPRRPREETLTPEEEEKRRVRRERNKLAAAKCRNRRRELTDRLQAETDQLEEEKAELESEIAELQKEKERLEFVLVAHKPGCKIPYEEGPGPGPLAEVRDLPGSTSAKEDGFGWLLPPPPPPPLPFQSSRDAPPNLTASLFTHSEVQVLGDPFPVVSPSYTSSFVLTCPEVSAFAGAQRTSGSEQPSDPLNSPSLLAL
row,Compound,activation
1,Cn1cccc1/C=C1\SC(=O)N(CC(=O)Nc2ccc(F)cc2)C1=O,30.6% (active)
2,Fc1ccc(-c2ccc(CNCc3ccccn3)o2)cc1Cl,-10.2% (inactive)
3,CCCCCCCCCCOC(=O)Cn1c(COc2ccc(C)cc2)[n+](C)c2ccccc21,38.3% (active)
4,CC(C(=O)O)N1C(=O)c2cccc3cccc1c23 (configuration not stated),2.8% (inactive)
5,O=C(/C(=C/c1cccc(Cl)c1)c1nc2ccccc2[nH]1)c1ccccc1,0.879% (inactive)
6,CCN(CC)CCOc1ccc2c(c1)C(=NNC(=O)c1ccccn1)c1cc(OCCN(CC)CC)ccc1-2,79.1% (active)
7,Cc1cc(C)c(C#N)c(SCC(=O)Nc2ccccc2)n1,3.54% (inactive)
8,Cc1cc(=O)oc2cc(OC(C)C(=O)Nc3ccc(N4CCOCC4)cc3)ccc12 (configuration not stated),14.2% (inactive)
9,O=C(CN1C(=O)S/C(=C\c2ccccc2F)C1=O)NCCCn1ccnc1,-4.31% (inactive)
10,Cc1nn(C)cc1S(=O)(=O)N1CCN(c2ccc(F)cc2)CC1,-3.96% (inactive)
11,COc1cc2[nH]c(=O)n(Cc3ccc(C(=O)NC4CCN(Cc5ccccc5)CC4)cc3)c(=O)c2cc1OC,40.7% (active)
12,CN(C)CCN(C(=O)C1=COCCO1)c1nc2ccc(Cl)cc2s1,-10.2% (inactive)
13,COc1cccc(C2CC(c3cccs3)=NN2C(=O)CSC2=NCCS2)c1OC (configuration not stated),-11.4% (inactive)
14,CCOC(=O)C1=C(COC(=O)[C@H](C)NS(=O)(=O)c2ccccc2F)NC(=O)NC1C (some centres not stated),-4.67% (inactive)
15,Cc1cccc(Nc2nc(NCCO)nc(N3CCCC3)n2)c1,2.75% (inactive)
16,COc1cccc(-c2cc3nc4c(c(N5CCC6(CC5)OCCO6)n3n2)CCCC4)c1,-1.84% (inactive)
17,CCN(CC(=O)Nc1c(F)cccc1F)C(=O)Cc1cccs1,3.46% (inactive)
18,Cc1ccccc1-c1nc(CS(=O)(=O)CC(=O)N2CCc3ccccc3C2)c(C)o1,-5.6% (inactive)
19,CC1=NN(c2cccc(Cl)c2)C(=O)C12CC(C)=C(C)CS2 (configuration not stated),-6.87% (inactive)
20,COc1ccccc1CNC(=O)COC(=O)CNS(=O)(=O)c1ccc(NC(C)=O)cc1,0.477% (inactive)
21,CN(C)CCCN(C(=O)c1ccc(S(=O)(=O)N2CCCCCC2)cc1)c1nc2ccc(Br)cc2s1,41% (active)
22,CN(C)CC(O)COc1ccc(C(C)(C)c2ccc(OCC(O)CN(C)C)cc2)cc1 (configuration not stated),20% (active)
23,S=C(NCc1ccc2c(c1)OCO2)NCc1ccco1,-2.47% (inactive)

row,Compound,activation
1,Cc1ccc(C)c(S(=O)(=O)N(C)c2ccc(OC(=O)C3CCN(C(=O)c4ccc(F)cc4)CC3)cc2)c1,-7.71% (inactive)
2,Nc1nc(COC(=O)CCC(=O)c2ccc(Cl)cc2)nc(Nc2ccccc2)n1,21.6% (active)
3,CCc1ccccc1NC(=O)CN(C)C(=O)c1cc(C2CC2)nn1-c1ccccc1,-9.06% (inactive)
4,Cn1nc(C(C)(C)C)c(NC(=O)c2sccc2Cl)c1C(C)(C)C,-8.28% (inactive)
5,CCc1ccc(C(=O)OCC(=O)NCC(F)(F)F)cc1,-1.18% (inactive)
6,Cc1ccc(NC(=O)CN2CCc3ccccc3C2)cc1C,-4.61% (inactive)
7,CC(C)CCNC(=O)c1ccc2c(Cl)c3c(nc2c1)CCC3,-19.8% (inactive)
8,O=C(Nc1ccc(N2CCN(C(=O)c3cccs3)CC2)cc1)c1cccnc1Cl,-0.363% (inactive)
9,COc1ccc(C(=O)Nc2cc(C)c(NC(=O)c3ccccc3OC)cn2)cc1,-13.9% (inactive)
10,CN(CCNC(=O)c1cc2c(-c3ccccc3F)nn(C)c2s1)C1CCCCC1,-29% (inactive)
11,C/C(=N\NC(=O)c1ccccc1F)c1ccccn1,-8.45% (inactive)
12,COc1ccc(Cn2c(=O)cc(C)[nH]c2=S)cc1,-1.58% (inactive)
13,Nc1ccn(CC(=O)N2CCN(c3ccccn3)CC2)c(=O)n1,-4.48% (inactive)
14,O=C(N/C(=C\c1ccc([N+](=O)[O-])cc1)C(=O)N1CCCCC1)c1ccco1,-1.72% (inactive)
15,NC(=O)c1cc(-c2cccnc2)nc2ccc(Br)cc12,0.097% (inactive)
16,O=C(COc1coc(CN2CCN(c3ccccc3)CC2)cc1=O)Nc1ccccc1F,-11.2% (inactive)
17,Cc1cc(C)n2nc(CNS(=O)(=O)c3c(F)c(F)c(F)c(F)c3F)nc2n1,-1.9% (inactive)
18,CC(C)c1cc(C(=O)O)on1,5.07% (inactive)
19,O=C1CCNCCN1[C@H](CO)Cc1ccccc1,-2.28% (inactive)
20,CCOC(=O)C1=C(C)N(C[C@@H]2CC[C@@H](Cc3ccc(-c4ccccc4)cc3)O2)C(=O)NC1c1ccc([N+](=O)[O-])cc1 (some centres not stated),-9.34% (inactive)
21,COc1cc(C(=S)NCc2ccccc2)cc(Br)c1O,-3.42% (inactive)
22,O=C(Cc1csc(Nc2nc(=S)[nH]c3ccccc23)n1)NCCCN1CCN(c2cccc(Cl)c2)CC1,34.1% (active)
23,Cc1cccc2c1-c1sc(C(=O)NCCCN3CCc4ccccc4C3)cc1CO2,22.8% (active)

row,Compound,activation
1,Nc1ccc(C(=O)OCC(=O)NC2CCCc3ccccc32)cc1[N+](=O)[O-] (configuration not stated),35.5% (active)
2,O=C(CCc1ccccc1)Nc1ccc(NC(=O)C2CC2)nc1,4.2% (inactive)
3,O=C(Cc1ccc(Cl)cc1)c1ccccc1,-2.82% (inactive)
4,c1ccc(C[C@H]2CNCCN2CCC23CC4CC(CC(C4)C2)C3)cc1,20.1% (active)
5,O=C(NCC1CCCCC1)NCC1CCCCC1,-3.89% (inactive)
6,COc1ccc(C(=O)n2nc(-c3ccc(Cl)cc3)nc2N)cc1OC,30.9% (active)
7,CC(Oc1cccc(NC(=O)c2cccs2)c1)C(=O)c1ccccc1 (configuration not stated),-3.07% (inactive)
8,O=[N+]([O-])c1ccc(N2CCN(c3ccc(O)cc3)CC2)c(Cl)c1,-9.93% (inactive)
9,Cc1nonc1NC(=O)CSc1nc2ccccc2cc1C#N,5.77% (inactive)
10,O=C(c1ccc(F)cc1)c1cn(Cc2ccc(F)cc2)c2cc3c(cc2c1=O)OCCO3,-2.37% (inactive)
11,O=C(NCCCn1ccnc1)C1CCCN(S(=O)(=O)c2cc(Cl)ccc2Cl)C1 (configuration not stated),-4.73% (inactive)
12,O=C(CSCc1ccc([N+](=O)[O-])cc1)Nc1cccc(C(=O)Nc2ccccc2C(=O)O)c1,-3.8% (inactive)
13,COc1ccc(-c2cc(C(=O)n3cnc4ccccc43)c3ccccc3n2)cc1,-10% (inactive)
14,CCC(CO)Oc1cc(NC(=O)c2cccc3ccccc23)c2ncn(C(C)C)c2c1 (configuration not stated),-12.6% (inactive)
15,COc1ccc(OC)c(S(=O)(=O)Nc2c(C)nn(C)c2C)c1,1.81% (inactive)
16,Nc1cc(=O)n(Cc2ccccc2)c(=O)n1Cc1ccccc1,-1.18% (inactive)
17,COc1ccc(OCC(O)CN(C)C(=O)C(C)Oc2ccccc2)cc1 (configuration not stated),4.24% (inactive)
18,Cc1ccsc1C(=O)NNC(=O)COc1ccc(Br)cc1,-0.652% (inactive)
19,O=C(CN1C(=O)S/C(=C\c2ccccc2Cl)C1=O)NC1C=CS(=O)(=O)C1 (configuration not stated),-2.97% (inactive)
20,CC(=O)N1CSCC1C(=O)O (configuration not stated),0.385% (inactive)
21,CCn1c(=O)c2cc(C(=O)Nc3cccc(C(C)=O)c3)sc2c2ccccc21,73.2% (active)
22,O=C(NCCc1ccccn1)c1cc(-c2ccc(Cl)cc2)nc2ccccc12,-16.7% (inactive)
23,COc1ccc(C(=O)Nc2c(N)nc(SCC(=O)N3CCC(C)CC3)[nH]c2=O)cc1OC,-3.09% (inactive)

row,Compound,activation
1,CS(=O)(=O)c1ccc(-c2nnn(CC(=O)Nc3ccc4c(c3)OCCO4)n2)cc1,37.1% (active)
2,Cc1ccc(-c2cnc(NC(=O)CCC(=O)N(C)Cc3ccccc3)n2C)cc1,-2.74% (inactive)
3,O=C(NCc1cccnc1)C12CC3CC(CC(C3)C1)C2,0.989% (inactive)
4,COc1ccc2sc(-c3ccc(N(C)C)cc3)c(-c3ccc4cc[nH]c4c3)c2c1,-4.04% (inactive)
5,CCCCN(C(=O)c1ccc(OC(F)(F)F)cc1)c1c(N)n(CCC)c(=O)[nH]c1=O,-2.28% (inactive)
6,COc1cccc(CNC(=O)c2n[nH]c3ccccc23)c1,-2.62% (inactive)
7,CCC1=C(OC(=O)N(CC)CC)N2C(=O)OC(=NCCc3c[nH]c4ccccc34)[C@]2(C)[C@H]2C1=CC[C@H]1C(=O)N(CC)C(=O)[C@H]12,-18.3% (inactive)
8,COC(=O)c1scc(C)c1NC(=O)CSc1ccc(Cl)cc1,35% (active)
9,COc1ccc(S(=O)(=O)N2CCCC2CNC(=O)C(=O)NC2CC2)cc1 (configuration not stated),-3.99% (inactive)
10,O=C(O)c1ccc(S(=O)(=O)c2ccccc2)s1,0.96% (inactive)
11,O=C(Cc1ccccc1)Nc1cccc(C(=O)N/N=C/c2ccco2)c1,-7.68% (inactive)
12,O=C(COc1ccc(/C=N/NC(=O)c2ccc(O)cc2)cc1)Nc1ccc([N+](=O)[O-])cc1,-4.3% (inactive)
13,CC(=O)Nc1ccc(Nc2c3ccccc3nc3ccccc23)cc1,107% (active)
14,O=C(NN=Cc1ccccc1)c1ccccc1,-3.35% (inactive)
15,Cc1ccc(NC(=O)Nc2ccccc2)c(Br)c1,-6.25% (inactive)
16,CCN(CC)c1ccc(S(=O)(=O)N2CCOCC2)cc1NC(=O)CSc1cccc[n+]1[O-],4.76% (inactive)
17,COc1ccc(C2CC(c3cccs3)Nc3nnnn32)cc1 (configuration not stated),-5.14% (inactive)
18,OCCCNC(c1ccccc1)c1ccc(O)cc1 (configuration not stated),-0.537% (inactive)
19,Cc1ccc(S(=O)(=O)N2CCN(C(=O)COC(=O)/C=C/c3cccc(Cl)c3)CC2)c(C)c1,-10.6% (inactive)
20,CCCCn1c(N)c(N(CCC(C)C)C(=O)COC(=O)c2cccnc2OCC)c(=O)[nH]c1=O,1.39% (inactive)
21,C=CCc1ccccc1OCC(O)CN1CCN(CCO)CC1 (configuration not stated),-2.68% (inactive)
22,C=CCn1c2ccccc2c2nnc(SCc3[nH]c(=O)[nH]c3C(=O)CCCCC(=O)OCC)nc21,-0.527% (inactive)
23,Cc1ccc(OCC(=O)Nc2ccccc2C(=O)NC2CC2)cc1C,36.7% (active)
